Reference: PubChem BioAssay AID1159580 (chemical genetic matrix, 2015)
In all, about 5,500 compounds went through this assay and about 2,000 (36%) were called active. Not shown: some 18% with an inconclusive outcome. Rule as the data show it: active = normalized growth mostly below about 0.91 (no sharp cut-off); inconclusive = no clear call, values can overlap the other calls; inactive = mostly above about 0.92. Some of the results follow.

Experiment: chemical genetic growth profiling, strain panel (AID 1159580);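 also: tested at 20 µM; growth read once vehicle control cultures reached saturation at 30 °C; 1 = growth at the plate median or of vehicle wells; lower values mean less growth of the strain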
Conditions: S. cerevisiae deletion strains, growth OD
[1] = locus YHR030C, strain SLT2, hits give low values
[2] = locus YHR079C, strain IRE1, hits give low values
[3] = locus YJL095W, strain BCK1, hits give low values
[4] = locus YJR066W, strain TOR1, hits give low values
[5] = locus YLR113W, strain HOG1, hits give low values
[6] = locus YNL183C, strain NPR1, hits give low values
[7] = locus YOR231W, strain MKK1, hits give low values
[8] = locus YPL256C, strain CLN2, hits give low values

Measured: normalized growth

COc1cc(O)c(C(C)=O)c(O)c1
inactive: [1] 1.05 | [2] 1.03 | [3] 0.989 | [4] 0.979 | [5] 0.935 | [6] 0.925 | [7] 1.04 | [8] 0.992

COc1cc(O)cc(O)c1C(C)=O
inactive: [1] 0.969 | [2] 0.981 | [3] 0.984 | [4] 0.916 | [5] 0.971 | [6] 0.907 | [7] 0.985 | [8] 0.97
